ST2 IL33 inh: inhibitors of human ST2 (IL1RL1) binding to IL-33, primary screen, biochemical, AlphaLISA; Interleukin-1 receptor-like 1 (Homo sapiens), Q01638; AlphaLISA ST2-Fc/biotin-IL-33 interaction, 1 h; inhibition, % for hits at 17 µM; actives 2.3% (n = 78,000); AID 1259354, 2018; in the data active means inhibition above about 30%
Starred values were filed as active, the others as inactive; i = inactive. Only a selection was taken, and hits are over-represented in it overall.

SMILES	ST2 IL33 inh
O=C(O)c1ccc2c(c1)C1C=CCC1C(c1ccc(Br)cc1)N2 (stereo not drawn)	i
COc1ccccc1C(=O)C1CCCN(C(=O)Cn2nc3ccccc3n2)C1 (stereo not drawn)	i
CCn1c(=NC(=O)c2ccc(S(=O)(=O)N(CCC#N)CCC#N)cc2)sc2ccccc21	i
CC(C)OCCCNC(=O)c1cc(=O)[nH]c2ccc(S(=O)(=O)N3CCCC3)cc12	i
C=CCN1C(=Nc2cccnc2)SCC1(O)c1ccccc1 (stereo not drawn)	53%*
COc1cc(C)ccc1OCCCOc1ccc(C(=O)O)cc1	i
COc1ccc(N(C(=O)c2ccc(OC(C)C)cc2)C2C=CS(=O)(=O)C2)cc1 (stereo not drawn)	i
CC(c1ccccc1)N1C(=O)CCC1(C)C(=O)NC1CCCCCCC1 (stereo not drawn)	i
Cc1cc2ccccc2n1CCNS(C)(=O)=O	i
Oc1oc(-c2ccc(Br)cc2)nc1C=Nc1ccc(Cl)cn1	42%*
CCCn1ncc(C(=O)NC2CCCN(c3ncccn3)C2)c1C (stereo not drawn)	i
CN(CCc1ccccn1)C(=O)C1CCN(S(=O)(=O)c2cccc3cccnc23)CC1	i
COc1cc(-c2oc(-c3ccc(O)c(OC)c3)c(C)c2C)ccc1O	i
c1ccc(N=c2scc(-c3ccccc3)n2CCN2CCOCC2)cc1	i
CCCn1c(CCCNC(C)=O)nc2ccccc21	i
CCOC(=O)c1sc2nc(C)n(Cc3ccccc3C)c(=O)c2c1C	i
O=[N+]([O-])c1cc(CN2CCOCC2)c(O)c2ncccc12	i
COCc1cc(C)nc(N2CCCCC2)c1C#N	i
NNc1nc2ccccc2s1	68%*
COc1cccc(C2c3[nH]c4ccccc4c3CCN2C(=O)c2ccsc2)c1OC (stereo not drawn)	i
CC(=O)Nc1ccc(NC(=O)NC2(c3ccccc3)CC2)cc1	i
COc1ccc(C(Nc2ccccn2)c2ccc3ccc(C)nc3c2O)cc1C (stereo not drawn)	31%*
Cc1ccc(CN2CC34C=CC(O3)C(C(=O)NCCc3ccccc3)C4C2=O)cc1 (stereo not drawn)	i
COc1ccc(/C=c2\sc3n(c2=O)CN(c2ccc(C)cc2)CN=3)cc1	31%*
COCCCN1C(=O)N(Cc2ccccn2)C(=O)C12CCN(Cc1nccs1)CC2	i
SMILES	ST2 IL33 inh
COc1ccc(C2=NN(S(=O)(=O)c3ccccc3)C(c3ccc(Br)cc3)C2)cc1 (stereo not drawn)	i
O=C(NC[C@H]1O[C@@H](CO)[C@@H](O)[C@H]1N1CCOCC1)Nc1cccc(Cl)c1	i
Cn1c(SCc2ccc(C(=O)NCCO)cc2)nc2sc3c(c2c1=O)CCC3	i
COc1cccc(Cn2c(CNS(=O)(=O)c3ccc(C)c(C)c3)nc3cccnc32)c1	i
CCCCOC(=O)C1=C(C)Nc2nnnn2C1c1cccc(OC)c1OC (stereo not drawn)	i
Cc1cc2n(c1)CCn1c(C)ccc1-2	63%*
CCc1ccccc1NS(=O)(=O)c1cc(Br)cc2c1N(C(C)=O)C(C)C2 (stereo not drawn)	i
O=C(CN1CCCN(Cc2ccccc2)S1(=O)=O)NCC1CCCO1 (stereo not drawn)	i
O=C(c1ccc2c(c1)OCO2)N1CCc2c([nH]c3ccccc23)C1c1ccccc1F (stereo not drawn)	i
O=C(Cn1c2ccccc2c(=O)c2ccccc21)Nc1ccccc1F	i
Cc1cc(Sc2ccccc2NC(=O)Nc2ccc(Br)cc2F)n2ncnc2n1	i
COc1ccccc1C(=O)Nc1ccc(-c2nc3ccccc3o2)cc1	i
O=C(O)c1cccc(NC2=CC(=NS(=O)(=O)c3cccs3)c3ccccc3C2=O)c1	40%*
CC(=O)N1N=C(c2ccccc2)OC12CCCCCC2	i
Cc1ccc(C(=O)NCCC(=O)N2CCc3nc(C)n(C)c(=O)c3CC2)cc1	i
O=C(O)C1CC=CCC1C(=O)Nc1ccccc1 (stereo not drawn)	i
CN1CCN(c2cc(N3CCN(CCO)CC3)ccc2[N+](=O)[O-])CC1	i
Cc1[nH]nc2c1C(c1cccc(Cl)c1)CC(=O)N2 (stereo not drawn)	i
O=C1c2ccccc2C(=O)N1CN(C(=O)c1ccccc1)c1ccc(Br)cc1	i
O=C(C#Cc1ccc([N+](=O)[O-])cc1)c1ccccc1	33%*
Cc1cc(C)n(-c2ccc(C(F)(F)F)cc2[N+](=O)[O-])n1	i
CCOc1ccc(C(=O)Nc2ccc3oc(-c4ccncc4)nc3c2)cc1[N+](=O)[O-]	i
COc1ccc(C2=NN(CN3C(=O)C(=O)c4ccccc43)C(c3ccccc3)C2)cc1 (stereo not drawn)	36%*
NC(=O)CN1CCC(C(=O)NCc2ccc3[nH]c4c(c3c2)CCCCC4)CC1	i
